EPAC2 antag – validation of human EPAC2 antagonists; Q8WZA2; Potency, µM (titrated, usually from 112 µM), without a hit: at the top dose activity, negative = inhibition, usual class: inhibitors; EPAC2 Rap1B BODIPY-GDP exchange, fluorescence; actives 1.7% (n = 16,000); AID 1645886;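 also: 100% = activation by cAMP agonist control; nearly all actives have a fitted effect of over 40% in size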
Target sequence (Q8WZA2 whole entry, looked up): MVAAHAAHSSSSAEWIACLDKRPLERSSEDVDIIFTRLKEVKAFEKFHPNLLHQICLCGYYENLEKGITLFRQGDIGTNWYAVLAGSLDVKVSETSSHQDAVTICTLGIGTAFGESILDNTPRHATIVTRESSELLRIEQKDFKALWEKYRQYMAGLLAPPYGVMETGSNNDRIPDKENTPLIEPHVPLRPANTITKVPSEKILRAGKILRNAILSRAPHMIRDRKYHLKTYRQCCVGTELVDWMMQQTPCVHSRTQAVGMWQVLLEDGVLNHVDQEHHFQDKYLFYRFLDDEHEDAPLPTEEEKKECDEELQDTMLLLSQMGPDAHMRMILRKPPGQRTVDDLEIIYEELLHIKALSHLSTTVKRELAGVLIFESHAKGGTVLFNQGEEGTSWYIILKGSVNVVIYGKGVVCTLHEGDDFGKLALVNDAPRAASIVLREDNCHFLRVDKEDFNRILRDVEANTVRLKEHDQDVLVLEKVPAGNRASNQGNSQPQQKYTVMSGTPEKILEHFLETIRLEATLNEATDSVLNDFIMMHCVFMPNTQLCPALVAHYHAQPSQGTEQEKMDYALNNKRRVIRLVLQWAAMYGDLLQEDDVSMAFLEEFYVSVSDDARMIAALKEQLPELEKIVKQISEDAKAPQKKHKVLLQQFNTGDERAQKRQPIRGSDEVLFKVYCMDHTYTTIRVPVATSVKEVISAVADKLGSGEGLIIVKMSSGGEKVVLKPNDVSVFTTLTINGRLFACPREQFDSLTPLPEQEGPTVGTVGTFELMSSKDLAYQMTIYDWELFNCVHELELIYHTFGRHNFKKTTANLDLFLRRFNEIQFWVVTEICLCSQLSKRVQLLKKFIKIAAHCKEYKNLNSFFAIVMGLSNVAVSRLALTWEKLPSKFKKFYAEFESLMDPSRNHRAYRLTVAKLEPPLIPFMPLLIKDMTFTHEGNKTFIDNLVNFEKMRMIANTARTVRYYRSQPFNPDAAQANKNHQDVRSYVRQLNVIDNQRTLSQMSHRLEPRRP
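Normalized against a 6.5 mM cAMP agonist control, compounds were tested on 100 nM EPAC2 exchanging Rap1B-bound BODIPY-GDP (250 nM) for 50 uM GDP. Fluorescence drop (ex 480, em 540 nm) was tracked at room temperature over 30 min at 5-min intervals.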
EPAC1 agonist – human EPAC1 agonism, validation | O95398 | EPAC1 Rap1b BODIPY-GDP exchange, fluorescence | Potency, µM, for the others: max response, positive = active, actives largely listed as activators | actives 1% (n = 16,000) | AID 1645883; also: nearly all actives have a fitted effect of over 70% in size
The depositor's hits bear a star; i = inactive; ? = inconclusive; ! = not confirmed by another sample; [ ] = another dose, or the depositor's remark. A selection: hits, their analogues and other compounds. The true share with any hit is near 2.9%. Calls follow the shape of the dose curve; as a rule, active = well fitted curve in the direction sought with a large enough effect; inconclusive = small, poorly fitted or top-dose-only effect, or another doubt; inactive = no such curve, though single readings can be large; an effect the other way counts as inactive or inconclusive. Unless noted, % is scaled to controls: 0 for no effect and ±100 for the full control effect; potency is read from the fitted curve at half-maximal effect.

SMILES	EPAC2 antag	EPAC1 agonist
CC(C)(C)CC(=O)OCC(=O)[C@@]12OC(C)(C)O[C@@H]1C[C@H]1[C@@H]3CCC4=CC(=O)C=C[C@]4(C)[C@@]3(F)[C@@H](O)C[C@@]12C	1%	18%
CN(Cc1ccco1)c1nc(-c2ccccc2Cl)nc2ccccc12	-30%	100µM*
COc1cc(-c2noc(C)c2-c2ccc(N(C)C)nc2)cc(OC)c1OC	?	-2%
NC(=O)OC[C@@H]1[C@H](NC(=O)/C(=N\OCC(=O)O)c2csc(N)n2)C(=O)N1S(=O)(=O)O	-23%	3%
N#CCCn1c(=O)c(-c2cccs2)nc2cnc(N3CCOCC3)nc21	29%	63µM*
COC(=O)[C@@]1(C)CCC[C@@]2(C)c3ccc(O)c(C(C)C)c3CCC21 (some centres not stated)	?	-38%
CC(C)[C@H]1COCCS(=O)(=O)N1Cc1cccc([N+](=O)[O-])c1	-27%	-20%
CC(C)C[C@@H](COc1ccccc1)N1CCN(Cc2ccccc2)CCC1=O	18µM*	-21%
C[C@@H](O)[C@H]1C(=O)N2C(C(=O)O)=C([C@H]3CCCO3)S[C@H]12	-14%	-14%
O=C1[C@H](Cc2ccccc2)NC/C=C\C[C@H](c2ccco2)N1Cc1ccccc1	-13%	14%
CCCCCCCCCC[n+]1ccc(/C=C/c2c[nH]c3ccccc23)c2ccccc21	-9%	-60%
Cc1cc(N(C)C)cc(C)c1/C=C/c1ccnc2ccccc12	-23%	100µM*
O=C(NCCN1CCOCC1)c1cnn(-c2nccc(-c3cc4ccccc4o3)n2)c1C1CC1	12%	10%
OCCN1CCN(Cc2ccc3c(c2)CN(Cc2cc4ccccc4o2)CCO3)CC1	7%	-12%
Cc1cnc(SCc2ccccn2)nc1C1CCCN(C(=O)c2noc3c2CCCC3)C1 (configuration not stated)	?	-11%
O=S(=O)(/C=C/c1ccccc1)N1CCC(n2c(C3CCCO3)nc3cccnc32)CC1 (configuration not stated)	-6%	8%
Cc1c(C(=O)NCc2nccs2)cnn1-c1ncc2c(n1)-c1ccccc1CC2	-11%	-1%
COc1cc2c(cc1OC)C(=O)N(C)CC2	-19%	-16%
COc1ccc2ccccc2c1CN1CCc2nnc(C(NS(C)(=O)=O)C(C)C)n2CC1 (configuration not stated)	7%	-11%
Cc1c(C(=O)NCCN2CCC(c3ccccc3)CC2)cnn1-c1nccc(-c2cccs2)n1	-26%	2%
COC(=O)N1CCC2(CCCN(Cc3cc(C(F)(F)F)cc(C(F)(F)F)c3)C2)CC1	-25%	-28%
O=S1(=O)CCOC[C@H](CC2CCCCC2)N1Cc1cccc(C(F)(F)F)c1	18µM*	-116%
Cc1ccc(CN2[C@H](C)[C@H](c3ccccc3)OCCS2(=O)=O)cc1	?	-4%
COc1cccc(Nc2ncc3nc(-c4cc(F)cc(F)c4)c(=O)n(C4CC4)c3n2)c1	-6%	100µM*
Oc1ccc(/C=C/c2cc(O)cc(O)c2)cc1	50µM*!	?
SMILES	EPAC2 antag	EPAC1 agonist
O=C(Nc1ccc(Cl)cc1)Nc1ccc(Cl)c(Cl)c1	?	-4%
CCCCCCCCCC[n+]1ccc(/C=C/c2c[nH]c3ccccc23)cc1	i	100µM*
Oc1cc(O)c2c(c1)O[C@H](c1ccc(O)c(O)c1)[C@@H](O)C2	7%	-7%
O=C(C[n+]1cccc2cc(Cl)ccc21)c1ccc(I)cc1	-10%	7%
Cc1noc(C)c1-c1nccc(N(C)Cc2ccco2)n1	-18%	-2%
COCCn1c(=O)c(-c2cccs2)nc2cnc(OC)nc21	-4%	-37%
CN(C)c1ccc(/C=C/c2ccnc3c2ccc2ccccc23)cc1	33%	?
COC(=O)C1=C(C)NC(C)=C([N+](=O)[O-])[C@@H]1c1ccccc1C(F)(F)F	40µM*	-14%
COc1ccc2c(c1)-c1nc(-n3ncc(C(=O)NC[C@@H]4CCCN5CCCC[C@H]45)c3C)ncc1CC2	-5%	5%
CC(C)(C)NC(=O)[C@H]1CC[C@H]2[C@@H]3CC=C4C=C(C(=O)O)CC[C@]4(C)[C@H]3CC[C@]12C	-5%	-60%
COCCn1c(=O)c(-c2cccc(C#N)c2)nc2cnc(Oc3ccccc3)nc21	-20%	?
Cc1cc(CNC(=O)c2cnn(-c3nccc(-c4ccc5c(c4)OCO5)n3)c2C2CC2)on1	-5%	-9%
O=c1c(-c2cccs2)nc2cnc(Oc3ccccc3)nc2n1C1CC1	-22%	-22%
Cc1cc2c(c(-c3nc4ccccc4s3)c1)OC(CNC(=O)CCc1cccnc1)C2 (configuration not stated)	?	17%
CC(C)(CNC(=O)c1cnn(-c2ncc3c(n2)-c2ccccc2CCC3)c1C1CC1)N1CCOCC1	7%	2%
COc1cc(CNc2nc(C)c(-c3ccn(CC4CCCN(C)C4)n3)s2)ccc1F (configuration not stated)	-4%	-13%
CC(=O)OC1CC[C@]2(C)C(CC[C@@]3(C)C2C(=O)C=C2C4C(C)C(C)CC[C@@]4(C(=O)O)CCC23C)C1(C)C (some centres not stated)	-20%	-189%
O=Nc1ccc(/C=C/c2ccnc3ccccc23)cc1	5%	22%
c1ccc2c(Cc3c[nH]c4ccccc34)c[nH]c2c1	?	100µM*
C[C@@H]1CCC(=O)N(CC[C@H](Oc2ccccc2)c2ccccc2)CC1	79µM*	-19%
CN(C)c1ccc(/C=C/c2ccnc3ccc4ccccc4c23)cc1	?	15%
CCCS(=O)(=O)NCc1c(C)ncc2c1CCN(C(=O)c1cccc(Cl)c1F)C2	-21%	5%
Cc1nc(NCc2c(C)nn(C)c2Cl)sc1-c1ccn(CC2COc3ccccc3O2)n1 (configuration not stated)	?	6%
COc1ccc2ccccc2c1CN1CCc2nnc(CNC(=O)c3cccc(F)c3)n2CC1	0%	-8%
O=C(Nc1ccc(C(=O)Nc2ccc(C(=O)Nc3ccc(S(=O)(=O)O)c4cc(S(=O)(=O)O)cc(S(=O)(=O)O)c34)cc2)cc1)Nc1ccc(C(=O)Nc2ccc(C(=O)Nc3ccc(S(=O)(=O)O)c4cc(S(=O)(=O)O)cc(S(=O)(=O)O)c34)cc2)cc1	22µM*	-9%
SMILES	EPAC2 antag	EPAC1 agonist
C(=C\c1nccc2ccccc12)/c1ccc(N2CCOCC2)cc1	6%	100µM*
C[C@@H](/C=C\c1cccc(Oc2ccc(F)cc2)c1)N(O)C(N)=O	25µM*	-25%
COc1cccc(Nc2ncc3nc(-c4cc(F)cc(F)c4)c(=O)n(CCC#N)c3n2)c1	?	112µM*
Cc1ccc(C(=O)NCCc2nnc3n2CCN(Cc2ccnc4ccccc24)CC3)c(C)c1	-7%	-15%
O=S1(=O)CCOC[C@H](CC2CCCCC2)N1Cc1ccccc1F	?	-21%
Cc1c(C(=O)NCCc2cccnc2)cnn1-c1ncc2c(n1)-c1ccccc1CC2	-1%	-11%
CC[N+](CC)(CC)c1ccc(/C=C/c2ccnc3ccccc23)cc1	?	-58%
C=C[C@](C)(O)CCC1C(=C)CC(OC(C)=O)C2C(C)(C)CCCC12C (some centres not stated)	10µM*	-116%
COc1cccc(C(=O)N(Cc2cc3ccc(C)cc3nc2N(C)C)C2CC2)c1OC	14µM*	-2%
COC(=O)C1=C(C)NC(C)=C(C(=O)OCCSc2ccccc2)[C@@H]1C	?	17%
CC(C)Cc1nc2cc(NS(=O)(=O)N(C)C)cc(C(=O)N3CCSCC3)c2n1C	-6%	2%
